# Screens deposited in PubChem BioAssay by National Center for Advancing Translational Sciences (NCATS).
# The full list was thinned out, with hits kept by preference.
# NS1 inh: influenza NS1 inhibition. Potency, µM (highest dose often 46.1 µM). 270,000 compounds, 0.4% hits. AID 2326; calls by dose curve; further: actives are rising curves; nearly all actives have a fitted effect of over 50% in size
#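 Compounds were scored for reversing the slow growth caused by influenza A NS1 in S. cerevisiae, measured by optical density at 600 nm. Assay medium contained 2% galactose at pH 6.0; NS1-free yeast of the same strain were the positive control.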
# Shiga inhibitor: Shiga toxin inhibition; Vero cells, Shiga toxin protein synthesis inhibition reporter; inhibition, % at 38.7 µM; 290,000 compounds, 9.2% hits; in the data active means inhibition mostly above about 28%, no sharp cut-off; inactive means mostly below about 43%
# Cycloheximide cs: affects cycloheximide protein synthesis inhibition readout, counter-screen | cell reporter, cycloheximide protein synthesis inhibition counterscreen | max response, % | 300,000 compounds, 12% hits | AID 2314; in the data active means max response mostly above about 13%, no sharp cut-off; inactive means mostly below about 14%; further: read at 38.3 µM for the half of the compounds with a filed dose
# AmpC detergent: AmpC beta-lactamase inhibition with detergent present | Potency, µM (doses to about 114 µM), usual class: inhibitors | AID 485294 | AmpC hydrolysis of nitrocefin, absorbance 480 nm, 0.01% Triton | 370,000 compounds, 0.041% hits | P00811; further: nearly all actives have a fitted effect of over 25% in size
# Target sequence (P00811 whole entry, looked up): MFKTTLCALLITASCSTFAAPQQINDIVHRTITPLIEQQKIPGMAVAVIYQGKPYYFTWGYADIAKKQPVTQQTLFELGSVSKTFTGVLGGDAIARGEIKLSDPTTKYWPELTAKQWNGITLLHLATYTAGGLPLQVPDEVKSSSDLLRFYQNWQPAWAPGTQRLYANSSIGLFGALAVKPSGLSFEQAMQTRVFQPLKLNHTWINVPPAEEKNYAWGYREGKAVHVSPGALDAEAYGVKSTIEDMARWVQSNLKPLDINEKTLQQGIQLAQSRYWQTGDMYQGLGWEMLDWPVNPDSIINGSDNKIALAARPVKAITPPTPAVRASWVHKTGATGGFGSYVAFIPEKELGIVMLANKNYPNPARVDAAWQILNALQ
#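 AmpC (5.3 nM in the dispensed reagent) in 20 mM phosphate pH 7.0 with 0.01% (detergent screen) or 0.0001% Triton X-100 was preincubated with compounds for 15 min at room temperature. Nitrocefin was then added from an 800 uM solution, and hydrolysis was followed at 480 nm.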
# AmpC no deterg: blocks E. coli AmpC beta-lactamase in detergent-free assay | AID 485341 | 330,000 compounds, 0.52% hits | P00811 | AmpC nitrocefin hydrolysis, absorbance 480 nm, 0.0001% Triton | Potency, µM (titrated, usually from 57.1 µM), usual class: inhibitors; further: nearly all actives have a fitted effect of over 20% in size
#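 20 mM phosphate pH 7.0 + 0.01% (detergent screen) or 0.0001% Triton X-100; 5.3 nM AmpC reagent; cpd preinc 15 min RT; nitrocefin (800 uM stock) to start; A480 q20 s × 4 min; Activity was normalised to no-enzyme and no-compound control wells.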
# Hits are given with their value; . = inactive; ? = inconclusive; / = not tested or not shown; [ ] = dose if it differs, or a comment. Unless noted, the call rests on the fitted dose curve; in most records, active means well fitted curve in the direction sought with a large enough effect; inconclusive means small, poorly fitted or top-dose-only effect, or another doubt; inactive means no such curve, though single readings can be large; an effect the other way counts as inactive or inconclusive.
SMILES,NS1 inh,Shiga inhibitor,Cycloheximide cs,AmpC detergent,AmpC no deterg
CCN(Cc1ccncc1)C(=O)CCc1nnc(CCc2ccc(OC)cc2)o1,.,.,.,.,.
Cc1c(N)cc[n+](CC(=O)c2ccccc2)c1C,.,.,.,.,.
O=C(Nc1cccc(-c2nnc(-c3ccccc3)o2)c1)c1ccco1,.,.,.,.,.
CN1CCN(S(=O)(=O)c2cccc(C(=O)Nc3nc(-c4ccccc4)cs3)c2)CC1,.,30,24,.,.
O=C(CCCOc1ccccc1)Nc1ccc(Cl)cn1,/,64,30,.,.[11.4 µM]
C/C(=N\Nc1ccccc1)c1c(O)n(-c2ccccc2)c(=O)[nH]c1=O,.,.,.,.,.
CC1CCCC(=NNC(=O)C2COc3ccccc3O2)C1 (configuration not stated),/,/,/,/,.
Cc1cccc(NC(=O)c2ccc(C(=O)c3ccccc3)o2)c1,.,73,37,.,.
CNc1c([N+](=O)[O-])cnn1-c1ccccn1,.,.,.,.,.
O=C1CCC(c2ccccc2)=NN1,/,.,.,?,.
Nc1nc(-c2ccc3c(c2)OCCO3)cs1,.,79,50,?,.
CCOC(=O)c1ccc2nc(C)cc(Nc3ccc(OC(C)C)cc3)c2c1,/,/,/,.,/
Oc1c(Cl)cc(Cl)cc1CN1CCN(Cc2ccccc2)CC1,.,.,20,.,.
Cc1cc(/C=N/NC(=O)c2ccncc2)c(C)n1-c1ccccc1,.,23,26,?,.
CC(C)C(=O)Nc1ccc(N2CCCC2)c(Cl)c1,/,.,43.7,.,.
CCc1nnc(NC(=O)CSc2nc3c(cc2C#N)CCCC3)s1,.,57.9,35.2,.,.
C=CC(C)N1C(=O)S/C(=C\c2ccc(N3CCOCC3)cc2C)C1=O (configuration not stated),.,.,17,.,.
CCOc1ccc(/C=C/c2nc(C#N)c(Nc3ccc(OCC)cc3)o2)cc1,/,/,/,.,/
Cc1cccc(/C=N/NC(=O)Cn2nc(C)cc2C)n1,.,.,.,.,.
CCCCC(=O)NCc1ccccc1Cl,.,.,23.2,.,.
Cc1ccc2nc(-c3ccc4c(c3)OCCO4)cn2c1,.,.,.,.,.
Cc1ccc(NCC(=O)N/N=C\c2cccc(O)c2)cc1,.,.,18,.,.
O=C(NCCc1ccc(F)cc1)Nc1ccccc1,.,31,30,.,.
CCCCOc1ccc(C(=O)NCC(=O)NC2CCC(C)CC2)cc1 (configuration not stated),/,/,/,?,.
Cc1ccccc1-n1c(SCC(=O)NCc2cccs2)nc2ccccc2c1=O,.,.,.,.,.
SMILES,NS1 inh,Shiga inhibitor,Cycloheximide cs,AmpC detergent,AmpC no deterg
O=C(c1ccccc1)c1cnc(-c2ccc(Cl)cc2)s1,.,116.4,39.2,.,.
O=C(c1ccc2ncsc2c1)N1CCN(c2nc3ccccc3s2)CC1,.,.,.,.,.
O=C(NCc1cccs1)c1cc2c(s1)-c1ccccc1OC2,.,.,20,?,.
Clc1ccccc1Nc1nc2ccccc2o1,/,/,/,.,.
CC(C)c1nnc(NC(=O)c2sc3ccccc3c2Cl)s1,.,67.0,29.2,?,.
Brc1cccc2sc(N3CCCC3)nc12,/,.,34,.,.
Cc1cc(C(=O)Nc2nnc(C3CCCCC3)s2)cs1,.,.,38,.,.
Cc1cc(=O)n(Cc2ccccc2)c2c1c(C)nn2C,/,/,/,.,/
COc1ccc(C2Nc3ccccc3C(=O)N2NS(=O)(=O)c2ccc(C)cc2)cc1OC (configuration not stated),.,.,.,.,.
COc1ccc(N=Nc2nc3cc(Br)c(Br)cc3n2C)c(OC)c1,?,34.7,33.7,.,.
CCc1cccc(C)c1NC(=O)Cn1cc2c(n1)CCCCC2,/,/,/,.,/
CCc1cccc(NC(=O)CN(c2ccc(C)cc2)S(=O)(=O)c2cccs2)c1,/,/,/,.,/
O=C(Nc1nc2ccccc2[nH]1)c1ccccc1O,.,97,37,.,.
Cc1ccccc1NC(=O)CN1C(=O)S/C(=C\c2ccc(-c3cc(C(=O)O)ccc3C)o2)C1=O,.,.,.,56µM,.
Nc1ccc(-c2cnc[nH]2)cc1[N+](=O)[O-],.,.,12.3,.,.
O=C1CC(c2cccc(O)c2)Oc2ccccc21 (configuration not stated),/,/,/,.,.
O=C(Nc1nc2ccccc2s1)C1CCCO1 (configuration not stated),.,88.5,46.8,.,.
CCCCN(CC)CCCNC(=O)c1cc2c(=O)[nH]c3ccccc3c2n1C,/,/,/,.,/
O=C(NC1CC1)C1=C[C@H](c2ccc(C(F)(F)F)cc2)C[C@H](OCc2ccc(CO)cc2)O1,.,28.0,23.8,.,.
CC1CCc2c(sc3nc(CSc4n[nH]c(N)n4)[nH]c(=O)c23)C1 (configuration not stated),.,37,.,.,.
Cc1cc(=O)[nH]c2nnc(SCc3cccc(F)c3)n12,/,/,/,.,/
C/C(=N\NC(=O)COc1cccc(C)c1)c1ccc2ccccc2c1O,.,.,.,?,.
N=c1nc(N)nc2n1NC(c1ccc(F)cc1)=CS2,.,.,19.7,.,.
COc1ccc(-c2cc(C(=O)Nc3c(F)cc(F)cc3Br)no2)cc1,.,67.3,15.6,.,.
CN(CC(=O)NCCc1ccccc1)S(=O)(=O)c1ccc(Br)cc1,.,.,.,.,.
SMILES,NS1 inh,Shiga inhibitor,Cycloheximide cs,AmpC detergent,AmpC no deterg
Cc1cc(-c2n[nH]c(=S)n2/N=C/C(Cl)=C/c2ccccc2)n[nH]1,?,38.2,38.9,.,.
COc1cccc(C(=O)Nc2ccncc2)c1,.,.,.,.,.
CC1(C)SC(=Nc2ccccc2)N(S(=O)(=O)c2ccccc2)C1=O,.,.,.,.,.
CCOC(=O)c1[nH]c(C)c(C(=O)N(C)C)c1C,.,.,.,.,.
C/C(=N\NC(=O)c1ccc(Cl)c(Cl)c1)c1ccccn1,.,.,.,.,.
COc1cc2cc(c1Cl)N(C)C(=O)C[C@H](OC(=O)C(C)C)[C@]1(C)O[C@@H]1[C@@H](C)[C@H]1C[C@](O)(NC(=O)O1)[C@@H](OC)/C=C\C=C(\C)C2,.,/,/,/,/
COC(=O)c1cccc(NC(=O)Nc2ccc(Cl)cc2)c1,.,47.6,28.3,.,.
CC1(C2CC2)NC(=O)N(CC(=O)N2CCN(c3ccccc3Cl)CC2)C1=O (configuration not stated),/,/,/,.,.
NC(=O)CN(Cc1ccccc1)S(=O)(=O)c1ccc2c(c1)OCCO2,.,.,.,.,.
N#Cc1c(NC(=O)c2cnccn2)sc2c1CCCC2,.,74.6,66.3,.,.
O=C(Cc1ccccc1)NCc1ccncc1,.,67,42,.,.
CN(C(=O)CSc1nnc(NC2CCCCC2)s1)C1CCS(=O)(=O)C1 (configuration not stated),.,.,.,.,.
COc1cc(Cl)ccc1OCc1cc(C(=O)NC2CCc3ccccc32)no1 (configuration not stated),.,.,.,.,.
Cc1cc2c(cc1S(=O)(=O)N(CCN(C)C)Cc1ccco1)OCC(=O)N2,/,/,/,.,/
O=C(CP(=O)(c1ccccc1)c1ccccc1)Nn1cnnc1,.,99,49,.,.
